According to PubChem BioAssay AID651599 (National Center for Advancing Translational Sciences (NCATS), 2012):
Records with an inconclusive call do not appear. Entries that show only a call come without a potency. Calls of active or inactive are those of the source. The call rests on the fitted dose curve; in most records, active means well fitted inhibition curve with a large enough effect; inconclusive means small, poorly fitted or top-dose-only effect; inactive means no such curve, though single readings can be large or run the other way.

Target: Tumor susceptibility gene 101 protein (Homo sapiens) (UniProt Q99816)
Sequence (Q99816 whole entry, looked up): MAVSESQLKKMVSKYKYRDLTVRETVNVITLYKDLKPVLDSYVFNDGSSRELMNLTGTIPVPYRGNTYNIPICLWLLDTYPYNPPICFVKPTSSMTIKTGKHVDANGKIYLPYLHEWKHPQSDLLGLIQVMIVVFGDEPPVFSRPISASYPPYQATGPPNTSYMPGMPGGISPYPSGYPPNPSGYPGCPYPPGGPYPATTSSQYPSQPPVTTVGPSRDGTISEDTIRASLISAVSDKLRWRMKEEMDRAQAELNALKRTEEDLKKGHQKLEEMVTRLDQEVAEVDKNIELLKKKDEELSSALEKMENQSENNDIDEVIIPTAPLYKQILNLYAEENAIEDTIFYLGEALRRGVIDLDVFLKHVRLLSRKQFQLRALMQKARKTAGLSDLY
Assay: qHTS Assay for Iinhibitors of HIV-1 Budding by Blocking the Interaction of PTAP/TSG101: Hit Validation in TR assay
Conditions: Tsg101 binding domain + Texas Red-labeled PTAP peptide, fluorescence polarization, 20 min; series mostly up to 57.5 µM
In short: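 Fluorescence polarization: Tsg101 binding domain (10 uM final) with Texas Red-labelled PTAP peptide (50 nM final) in HEPES pH 7.5, 0.15 M NaCl, Tween 20, EDTA, TCEP; 20 min binding at room temperature after compound addition.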

SMILES: CCCCCCc1cc2cc(C(=O)NC)c(=N)oc2cc1O
- Potency: inactive

SMILES: O=C(c1ccccc1)c1ccc(O)cc1O
- Potency: inactive

SMILES: CCn1nc(-c2ccccc2)c2nc3ccccc3nc21
- Potency: inactive

SMILES: CC1CC=C2C(C#N)=C(N)C(C#N)(C#N)C(c3cccs3)C2C1 (configuration not stated)
- Potency: inactive

SMILES: N=C1/C(=C/c2coc3ccccc3c2=O)C(=O)N=C2SC(c3ccco3)=NN12
- Potency: inactive

SMILES: COc1ccc(OC)c(/C=C(\C#N)c2nc(-c3ccc(F)cc3)cs2)c1
- Potency: inactive

SMILES: CC(C)c1cc(=O)oc2c3c4c(cc12)CCCN4CCC3
- Potency: inactive

SMILES: NC(=O)c1ccccc1NCC(=O)c1ccc(F)cc1
- Potency: inactive

SMILES: Cc1ccc(-c2cccc(NC(=O)C3C4C=CC(C4)C3C(=O)O)c2)o1 (configuration not stated)
- Potency: inactive

SMILES: Cc1ccc(N2C3=C(C(=O)CC(C)(C)C3)C(c3cn(C)nc3C)C3=C2CC(C)(C)CC3=O)cc1
- Potency: inactive

SMILES: CCC1CCCCN1C(=O)c1cc2cc(Br)ccc2oc1=O (configuration not stated)
- Potency: inactive

SMILES: CCOc1ccc(Cn2c3ccc(OC)cc3c3nc4ccccc4nc32)cc1
- Potency: inactive

SMILES: Cc1nc(Cl)c2c(n1)NC1=C(O2)C(=O)CCC1
- Potency: inactive

SMILES: CC(C)(C)N=Cc1c(O)ccc2oc3c(c12)CCCC3
- Potency: inactive

SMILES: O=c1oc2c3c4c(cc2c2c1CCC2)OCCN4CCC3
- Potency: inactive

SMILES: Cc1ccccc1-n1c(SCc2c(C)noc2C)nnc1-c1cccnc1
- Potency: inactive

SMILES: CCOC(=O)c1cnc2ccc(OC)cc2c1Nc1ccc(N2CCN(C)CC2)cc1
- Potency: inactive

SMILES: c1ccc(-c2cn3nc(-c4ccccc4)c(-c4ccccc4)nc3n2)cc1
- Potency: inactive

SMILES: COc1ccc2ccccc2c1C(O)c1nccn1C (configuration not stated)
- Potency: inactive

SMILES: COc1cccc2c1C(=O)c1c(O)c3c(c(O)c1C2=O)C[C@@](O)(C(=O)CO)C[C@@H]3OC1CC(N)C(O)C(C)O1 (some centres not stated)
- Potency: inactive

SMILES: Cc1cc(=O)oc(C)c1C(=O)Nc1ccc2ncccc2c1
- Potency: inactive

SMILES: CCN1CCN(Cc2ccc(NC(=O)Nc3ccccc3OC)cc2)CC1
- Potency: inactive
